Results filed as inconclusive are left out. Activity calls are given as the source filed them. The calls were made as follows: active = hit-call score of the fitted dose curve at least 0.9, where 1 is the maximum; inconclusive = response in the unintended direction; inactive = score below 0.9.
What follows are molecules tested against rainbow trout Glucocorticoid Receptor (GR), nr3c1 (gene 100136786) (UniProt P49843) (assay: ATG_rtGR_EcoTox2: Attagene TRANS-FACTORIAL EcoTox-2 HepG2 Assay for rainbow trout Glucocorticoid Receptor (GR)).
Sequence of rainbow trout Glucocorticoid Receptor (GR), nr3c1 (gene 100136786) (P49843 whole entry, looked up): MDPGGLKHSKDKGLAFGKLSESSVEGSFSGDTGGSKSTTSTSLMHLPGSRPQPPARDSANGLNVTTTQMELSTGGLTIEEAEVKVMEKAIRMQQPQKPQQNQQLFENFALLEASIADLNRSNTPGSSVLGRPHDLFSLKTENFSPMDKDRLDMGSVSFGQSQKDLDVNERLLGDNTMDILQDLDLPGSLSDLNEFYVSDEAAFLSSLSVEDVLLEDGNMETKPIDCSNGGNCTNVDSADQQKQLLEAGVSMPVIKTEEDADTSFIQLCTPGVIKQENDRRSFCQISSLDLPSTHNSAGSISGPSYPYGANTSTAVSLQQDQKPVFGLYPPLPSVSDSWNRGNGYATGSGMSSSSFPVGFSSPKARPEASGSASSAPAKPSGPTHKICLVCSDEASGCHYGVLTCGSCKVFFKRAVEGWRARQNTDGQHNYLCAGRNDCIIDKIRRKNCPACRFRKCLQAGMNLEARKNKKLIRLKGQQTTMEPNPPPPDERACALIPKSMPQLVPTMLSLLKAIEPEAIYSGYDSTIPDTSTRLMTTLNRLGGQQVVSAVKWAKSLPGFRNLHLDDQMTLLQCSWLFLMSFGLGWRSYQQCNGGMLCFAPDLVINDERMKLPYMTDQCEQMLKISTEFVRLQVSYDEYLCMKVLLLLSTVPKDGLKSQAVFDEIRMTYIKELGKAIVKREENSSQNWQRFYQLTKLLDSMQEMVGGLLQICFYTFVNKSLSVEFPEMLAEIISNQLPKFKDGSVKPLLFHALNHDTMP
Protocol: ATG_EcoTox2 is a cell-based, multiplexed assay created by modifying the existing Attagene TRANS-FACTORIAL system to include a panel of nuclear receptors from some or all the following species: human (Homo sapiens), african clawed frog (Xenopus laevis), rainbow trout (Oncorhynchus mykiss), japanese medaka (Oryzias latipes), and zebrafish (Danio rerio). The ECOTOX2-FACTORIAL format uses HepG2, a human liver cell line, with measurements taken at 24 hours after chemical dosing in a 24-well plate. ATG_rtGR_EcoTox2 is one of 29 assay components calculated in the ATG_EcoTox2 assay. It is designed to make measurements of mRNA induction, a form of inducible reporter, as detected with fluorescence intensity signals by Reverse transcription polymerase chain reaction (RT-PCR) and Capillary electrophoresis technology.The assay endpoint ATG_rtGR_EcoTox2 was analyzed in the positive analysis fitting direction relative to DMSO as the negative control and baseline of activity. Using a type of inducible reporter, measures of mRNA for gain-of-signal activity can be used to understand the reporter gene at the transcription factor-level as they relate to the gene for glucocorticoid receptor. Furthermore, this assay endpoint can be referred to as a primary readout, because this assay has produced multiple assay endpoints where this one serves a reporter gene function. To generalize the intended target to other relatable targets, this assay endpoint is annotated to the nuclear receptor intended target family, where the subfamily is steroidal.
Human liver HepG2 cells are transiently transfected with multiple reporter transcription units (MRTUs) in 6-well plates using FuGene 6 reagent (Roche; 3 ml FuGene/1 mg DNA). The MRTU constructs are regulated by a cis-regulating element (promoter). Each RTU expresses a GAL4-UAS that regulates the transcription of a nearby target reporter gene sequence. A major difference between the CIS and TRANS system is that in CIS activities of endogenous TFs are measured, whereas the TRANS assay evaluates changes in activities of exogenous, chimeric NR-Gal4 proteins. […] At the end of 24 hour incubation, total RNA was isolated using TriZol reagent (Invitrogen). The isolated RNA is then reverse-transcribed using oligo(dT) primer and Mo-MLV reverse transcriptase (Invitrogen) with DNAse I (Ambion) treatment for 30 min. The one-tenth of the produced cDNA was amplified by PCR using Taq DNA polymerase (Invitrogen) and two reporter sequence-specific primers. […] The fragments were purified using Qiaquick PCR columns (Qiagen), analyzed on an ABI 3130xL genetic analyzer (Applied Biosystems) with peak positions identified by using a set of X-rhodamine (ROX)-labeled MapMarker1000 molecular weight standards (BioVentures). […]

Structure (SMILES) | outcome
O=S(=O)(O)C(F)(F)C(F)(F)C(F)(F)C(F)(F)C(F)(F)C(F)(F)F | inactive
[Cl][Sn]([c]1ccccc1)([c]1ccccc1)[c]1ccccc1 | inactive
CCCCOCN(C(=O)CCl)c1c(CC)cccc1CC | inactive
O=C(O)C(F)(F)C(F)(F)C(F)(F)C(F)(F)C(F)(F)C(F)(F)C(F)(F)F | inactive

— PubChem BioAssay AID2284333 (EPA ToxCast)
